Consider 40 compounds from PubChem BioAssay (Tox21).

Results filed as inconclusive are left out. Active and inactive are the calls of the source. The call rests on the fitted dose curve; in most records, active means well fitted cell-killing curve with a large enough effect in the repeat runs; inconclusive means weak or mixed curves, or effect the other way; inactive means flat fitted curve, though single readings scatter.
On the % scale 0 is the no-effect control and ±100 the full control effect; potency means the concentration at half of the fitted maximal effect.

This assay is described as follows: qHTS assay to identify small molecule agonists of the estrogen receptor beta (ER-beta) signaling pathway - cell viability counter screen (AID 1259380). Further: nearly all actives have a fitted effect of over 30% in size. As to conditions: ER-beta-bla HEK293T viability, CellTiter-Glo luminescence, 16 h; series mostly up to 92.4 µM; activity change, negative = cytotoxicity: at the top concentration. The source says:
National Center for Advancing Translational Sciences [NCATS]
NIH Chemical Genomics Center [NCGC]
U.S. Environmental Protection Agency [EPA]
National Institutes of Environmental Health Sciences [NIEHS]
National Toxicology Program [NTP]
U.S. Food and Drug Administration [FDA]
Estrogen receptor (ER), a nuclear hormone receptor, plays an important role in development, metabolic homeostasis and reproduction. Two subtypes of ER, ER-alpha and ER-beta, have similar expression patterns with some uniqueness in both types. Endocrine disrupting chemicals (EDCs) and their interactions with steroid hormone receptors like ER causes disruption of normal endocrine function. To identify the compounds that activate ER signaling, an ER beta-UAS-bla GripTite cell line (Life Technologies, Madison, WI, USA) containing a beta-lactamase reporter gene under the control of an UAS response element was used to screen Tox21 10K compound library. The cytotoxicity of the Tox21 compound library against the ER-beta-bla cell line was tested in parallel by measuring the cell viability using CellTiter-Glo assay in the same wells.
Tox21 Assay Protocol Summary:
ER-beta-UAS-bla HEK293T cells were dispensed at 2,000 cells/5 uL of assay medium containing 2% charcoal stripped FBS per well into black wall/clear-bottom 1536-well plates using a Multidrop Combi (ThermoFisher Scientific, Waltham, MA) dispenser. After the assay plates were incubated at a 37C and 5% CO2 for 6 hr, 23 nL of compounds dissolved in DMSO, positive controls or DMSO only was transferred to the assay plate by a Pintool station (Kalypsys, San Diego, CA). The plates were incubated at 37C and 5% CO2 for 16 hr. Then 1 uL of LiveBLAzerTM B/G FRET substrate was added using a BioRAPTR FRD (Flying Reagent Dispenser, Aurora Discovery, San Diego, CA) and then the plates were incubated at room temperature for 2 hours, and fluorescence intensity was measured by an Envision plate reader (PerkinElmer, Shelton, CT). For cell viability readout that measures cytotoxicity, 4 uL/well of CellTiter-Glo reagent was added into the assay plates using a FRD. After 30 min incubation at room temperature, the luminescence intensity in the plates was measured using a ViewLux (PerkinElmer) plate reader.
On the technique in general: qHTS replaces the single test concentration by a dilution series.
Turning to `[Cl][Hg][c]1ccccc1`, the Potency is 3.44 µM (active). Regarding `CCc1cccc(C)c1N(C(=O)CCl)[C@@H](C)COC`, the “activity change, negative = cytotoxicity” value is -18.7% (inactive). The same measure, in the same setting: as for `CC(Cc1ccc(O)cc1)NCC(O)c1cc(O)cc(O)c1` (stereo not given), the figure is 0.0651% [at 42.5 µM] (inactive). For the compound `CN1CCc2cc(Cl)c(O)cc2[C@H]2c3ccccc3CC[C@@H]21`, the Potency is 15 µM (active). As to `CCCCN(CCCC)C(=S)[S-].CCCCN(CCCC)C(=S)[S-].[Ni+2]`, the “activity change, negative = cytotoxicity” value is -16.8% [at 42.5 µM] (inactive). On to `[C-]1=CC=CC1.[Cl][Zr+2][Cl].c1cc[cH-]c1`, for which the “activity change, negative = cytotoxicity” value was -11% (inactive). In the case of `N#Cc1c[nH]cc1-c1cccc2c1OC(F)(F)O2`, the Potency is 21.7 µM (active). Same read-out and setting: for `Nc1ccccc1-c1ccccc1` the value was 48.3 µM (active). Regarding `C[C@@H]1CC2=CC(=O)CC[C@@H]2[C@H]2CC[C@@]3(C)[C@@H](CC[C@]3(C)O)[C@@H]21`, the “activity change, negative = cytotoxicity” value is -0.212% [at 42.5 µM] (inactive). Regarding `Fc1ccc(C(OCCN2CCN(CCCc3ccccc3)CC2)c2ccc(F)cc2)cc1`, the Potency was 26.6 µM (active). With `Cc1ccc([N+](=O)[O-])[c]2c1[O][Hg]2`, the Potency was 4.22 µM (active). As to `CCCCN(CCCC)C(=S)S`, the “activity change, negative = cytotoxicity” value is -3.68% (inactive).

For `C#CC1(O)CCCCC1`, the “activity change, negative = cytotoxicity” value was 0.629% (inactive). Same read-out and setting: for `CN` the value was 7.38% (inactive); for `CCN(CC)Cc1nccn1-c1ccc([N+](=O)[O-])cc1C(=O)c1ccccc1Cl`, -1.36% [at 42.5 µM] (inactive); for `N#Cc1ccc(N(CC(N)=O)CC(F)(F)F)cc1C(F)(F)F`, -0.408% (inactive).

For `O=Cc1ccccc1`, the “activity change, negative = cytotoxicity” value is -2.92% (inactive). As to `CCC(C)Nc1c([N+](=O)[O-])cc(C(C)(C)C)cc1[N+](=O)[O-]` (stereo not given), the “activity change, negative = cytotoxicity” value was -15.1% (inactive). The same measure, in the same setting: for `C[C@]12CC[C@H]3[C@@H](CCC4=CC(=O)CC[C@@H]43)[C@@H]1CC[C@@H]2OC(=O)CCc1ccco1` the value was -9.61% [at 42.5 µM] (inactive); for `CCC(C)c1cccc(C(C)CC)c1O` (stereo not given), -7.16% (inactive).

In the case of `CCC(OC(C)=O)C(CC(C)NC)(c1ccccc1)c1ccccc1` (stereo not given), the Potency is 49 µM (active). For the compound `Cc1ccc(C)c2ccccc12`, the “activity change, negative = cytotoxicity” value was -0.185% (inactive). `O=C(Cl)c1ccccc1F`: the “activity change, negative = cytotoxicity” value is -1.8% (inactive).

Consider `CC[N+]1(CC)CCC(OC(=O)C(O)(c2ccccc2)c2ccccc2)C1` (stereo not given), for which the “activity change, negative = cytotoxicity” value is -0.167% [at 42.5 µM] (inactive).

`C=Cc1cccc(CCl)c1`: the “activity change, negative = cytotoxicity” value was 2.85% [at 240 µM] (inactive). Turning to `COP(=S)(NC(C)C)Oc1ccc(C)cc1[N+](=O)[O-]` (stereo not given), the “activity change, negative = cytotoxicity” value was -1.31% (inactive). Still for that read-out and setting: for `O=C(Nc1ccc(F)cc1F)c1cccnc1Oc1cccc(C(F)(F)F)c1` the value was -1.12% (inactive).

As to `Brc1cccc(-c2ccccc2)c1`, the “activity change, negative = cytotoxicity” value is -2.24% (inactive). As for `CCCCC(CC)COC(=O)OOC(C)(C)C` (stereo not given), the “activity change, negative = cytotoxicity” value was 6.78% (inactive).

For `N#Cc1c2ccccc2cc2ccccc12`, the “activity change, negative = cytotoxicity” value is 0.975% (inactive). In the case of `CC1(C)C(C=C(Cl)Cl)C1C(=O)OC(C#N)c1ccc(F)c(Oc2ccccc2)c1` (stereo not given), the “activity change, negative = cytotoxicity” value was 2.74% (inactive). For the compound `Cc1ccn2nc(S(=O)(=O)Nc3c(F)cccc3F)nc2n1`, the “activity change, negative = cytotoxicity” value was 4.43% (inactive). For the compound `CCCCON=O`, the “activity change, negative = cytotoxicity” value was 5.31% (inactive). On the same count and under the same terms, for `CN1C(=O)[C@@H](NC(=O)c2cc3ccccc3[nH]2)N=C(c2ccccc2)c2ccccc21` the value was 0.524% [at 42.5 µM] (inactive); for `COC(=O)/C=C(\C)OP(=O)(OC)OC`, -2.47% (inactive). For the compound `CCOP(=S)(OCC)SC(CCl)N1C(=O)c2ccccc2C1=O` (stereo not given), the “activity change, negative = cytotoxicity” value is 2.39% (inactive).

On to `CCN1CCC2(CC1)COc1cc3c(cc12)N(C(=O)c1ccc(-c2ccc(-c4nnc(C)o4)cc2C)cc1)CC3`, for which the Potency was 6.33 µM (active). `C1=CCC=C1`: the “activity change, negative = cytotoxicity” value is 8.46% (inactive). For the compound `CCC(C)Br` (stereo not given), the “activity change, negative = cytotoxicity” value was 3.47% (inactive). `CCOP(=O)(OCC)Oc1nc(Cl)c(Cl)cc1Cl`: the Potency is 8.58 µM (active).
